Laboratory results: PubChem BioAssay AID1345085 (National Center for Advancing Translational Sciences (NCATS), 2018)
Records with an inconclusive call do not appear. Unmarked numbers belong to inactive results. The source made the active and inactive calls. The call rests on the fitted dose curve; in most records, active means well fitted cell-killing curve with a large enough effect; inconclusive means small, poorly fitted or top-dose-only effect, or effect the other way; inactive means no such curve, though single readings can be large or run the other way.

System: PA-1
Assay: Confirmatory qHTS for gynecologic anti-cancer compounds from libraries of approved drugs and bioactive compounds; further: nearly all actives have a fitted effect of over 55% in size
Settings: gynecologic cancer cell panel viability, ATPlite luminescence, 48 h; series mostly up to 57.6 µM; activity change, negative = viability loss: at the top concentration
Text: National Center for Advancing Translational Sciences [NCATS] Assay Overview: Chemotherapeutic drug responses vary from cancer to cancer and from patient to patient. These variations could be caused by a number of factors including patient genomic background, tumor mutations, tumor heterogeneity, and aspects of drug treatment. Chemotherapeutic drug resistance is also a common issue and can lead to ineffective treatment and patient death. Here we have profiled the cell killing effects of thousands of compounds to characterize the responses in three gynecological cancers, identify cancer-selective compounds, and understand the diversity of responses to these compounds from pan-cancer suppressors to single cell line selective compounds. In this assay, we screened a 7,914 compound drug library that included approved drug and bioactive compounds in six ovarian, three cervical, and two placental cancer cell lines using the ATPlite assay for cell viability. ATPlite is a luminescence based assay reliant on the conversion of a luciferase substrate to light in the presence of ATP. As a cytotoxic compound will suppress growth and decrease the number of cells, the concentration of ATP will decrease, and less light signal will be detected in the well. Hits were selected from the primary screen for follow-up confirmation. For the confirmation screens, the ovarian cancer cell lines included CAOV-3, SK-OV-3, SW 626, ES-2, PA-1, and TOV-21G. The cervical cancer cell lines included HeLa, Ca Ski, and C-33 A. The placental cancer cell lines included JEG-3 and JAR. HEK 293T cells were used as the control cell line to determine the selectivity index. The ATPlite assay was used to determine the IC50 values.
Assay Protocol Summary: 1,000 cells in 4 uL of media were dispensed into white, solid bottom 1536-well plates using a Multidrop Combi (Thermo Scientific). The Assay plates were incubated for 16 hours at 37 C with 5% CO2 in assay plates, followed by the addition of 23 nL of DMSO or drug dissolved in DMSO. . Each compound was assayed in 11 concentrations (1:3 dilution) from 57.5 uM to 0.977 nM, using the automated Wako 1536 Pin Tool workstation and incubated at 37 C with 5% CO2 48 hours. 4 uL of ATPlite, the ATP monitoring reagent, was then added to the each well of the assay plates using the Multidrop Combi reagent dispenser followed by incubation for 15 minutes at room temperature. The resulting luminescence was measured using the ViewLux plate reader.
On the % scale 0 is the no-effect control and ±100 the full control effect; potency means the concentration at half of the fitted maximal effect.

Compound | Potency | activity change, negative = viability loss [%]
O=C(CCCCCCC(=O)Nc1ccccc1)NO | 1370 nM (active) | –
O=C1N(c2ccccc2)c2ccccc2C1(Cc1ccncc1)Cc1ccncc1 | – | 29.4
NC(=O)Nc1cc(-c2cccc(F)c2)sc1C(=O)NC1CCCNC1 (stereo not given) | 1720 nM (active) | –
Cc1nc(N)ncc1-c1nc(N2CCOCC2)c2sc(C(C)(C)O)cc2n1 | 6850 nM (active) | –
COc1cc(N2CCC(N(C)C)CC2)ccc1Nc1ncc(Cl)c(Nc2ccccc2P(C)(C)=O)n1 | 6110 nM (active) | –
C#C[C@]1(O)CC[C@H]2[C@@H]3CCC4=CC(=O)CC[C@@H]4[C@H]3CC[C@@]21CC | – | -1.74
CN(C)C/C=C/C(=O)Nc1cc2c(Nc3ccc(F)c(Cl)c3)ncnc2cc1OC1CCOC1 (stereo not given) | 9680 nM (active) | –
C[C@@]1(C(=O)Nc2ccc(F)nc2)CCCN1c1nc(Nc2cc(C3CC3)[nH]n2)c2cccn2n1 | 34.3 nM (active) | –
CN(C)c1ccc2nc3ccc(=[N+](C)C)cc-3sc2c1 | 21700 nM (active) | –
CC(C)CC(=O)Nc1n[nH]c2c1CN(C(=O)C1CCN(C)CC1)C2(C)C | 172 nM (active) | –
Cn1cc(-c2[nH]c3cc(NC(=O)[C@H](N)C4CCCCC4)cc4c3c2C=NNC4=O)cn1 | 8630 nM (active) | –
CCc1c2c(nc3ccc(O)cc13)-c1cc3c(c(=O)n1C2)COC(=O)[C@]3(O)CC | 76.9 nM (active) | –
NCCOc1cc(C(=O)Nc2cc(OCCN)c3ccccc3n2)nc(C(=O)Nc2cc(OCCN)c3ccccc3n2)c1 | 19300 nM (active) | –
COc1cc2c(cc1-c1c(C)noc1C)ncc1[nH]c(=O)n(C(C)c3ccccn3)c12 (stereo not given) | 2170 nM (active) | –
O=C(/C=C/c1cccc(S(=O)(=O)Nc2ccccc2)c1)NO | 595 nM (active) | –
Fc1cc(-c2cccc3ncc(-c4cnn(C5CCNCC5)c4)nc23)cc(F)c1CN1CCOCC1 | 27300 nM (active) | –
Nc1ccc(-c2ccc3ncc4ccc(=O)n(-c5cccc(C(F)(F)F)c5)c4c3c2)cn1 | 863 nM (active) | –
CC(C)C[C@H](NC(=O)[C@H](Cc1ccccc1)NC(=O)c1cnccn1)B(O)O | 38.5 nM (active) | –
O=C1Cc2cc(CCN3CCN(c4nsc5ccccc45)CC3)c(Cl)cc2N1 | 24300 nM (active) | –
CN[C@@H](C)C(=O)N[C@H]1CN(C(=O)CC(C)C)CC[C@H]2CC[C@@H](C(=O)NC(c3ccccc3)c3ccccc3)N2C1=O | – | -1.71

Compound | Potency | activity change, negative = viability loss [%]
CO[C@@]12[C@H](COC(N)=O)C3=C(C(=O)C(C)=C(N)C3=O)N1C[C@@H]1N[C@@H]12 | – | 12.8
Cc1cnc(Nc2ccc(CN3CCOCC3)cc2)nc1Nc1cccc(S(=O)(=O)NC(C)(C)C)c1 | 2170 nM (active) | –
Cc1cc(Nc2cc(N3CCN(C)CC3)nc(Sc3ccc(NC(=O)C4CC4)cc3)n2)n[nH]1 | 2170 nM (active) | –
CC(C)Nc1cc(-c2c[nH]c(C(=O)N[C@H](CO)c3cccc(Cl)c3)c2)c(Cl)cn1 | 6110 nM (active) | –
CCCS(=O)c1ccc2nc(NC(=O)OC)[nH]c2c1 (stereo not given) | 34300 nM (active) | –
CN(C)c1ccc(-c2nc3ncc(Cl)c(N4CCN(CC(=O)Nc5nccs5)CC4)c3[nH]2)cc1 | 3350 nM (active) | –
COc1cc(N2CCC(N)CC2)ccc1Nc1ncc(Cl)c(-c2c[nH]c3ccccc23)n1 | 19300 nM (active) | –
Cc1nc2ccc(CN(C)c3ccc(C(=O)NC(CCC(=O)O)C(=O)O)s3)cc2c(=O)[nH]1 (stereo not given) | 137 nM (active) | –
O=c1cc(CN2CCOCC2)occ1OCCCCCSc1ccnc2cc(C(F)(F)F)ccc12 | 8630 nM (active) | –
Nc1cccc(-c2cc3c(Oc4cccc(O)c4)ncnc3[nH]2)c1 | 9680 nM (active) | –
Cc1cnc(Nc2ccc(OCCN3CCCC3)cc2)nc1Nc1cccc(S(=O)(=O)NC(C)(C)C)c1 | 4320 nM (active) | –
CCOc1cc2ncc(C#N)c(Nc3ccc(F)c(Cl)c3)c2cc1NC(=O)/C=C/CN(C)C | 17200 nM (active) | –
CC[C@@]1(O)C(=O)OCc2c1cc1n(c2=O)Cc2c-1nc1ccccc1c2/C=N/OC(C)(C)C | 27.3 nM (active) | –
CC(=O)c1cnc2ccc(-c3cc(Cl)c(O)c(Cl)c3)nc2c1NC1CCC(CN(C)C)CC1 (stereo not given) | 222 nM (active) | –
FC(F)(F)c1ccc(/C=C/c2nc(COc3ccc(CCCCn4ccnn4)cc3)co2)cc1 | 19.3 nM (active) | –
CC(=O)NCC(=O)N1C2CCC1c1cc(Nc3ncc(C(F)(F)F)c(NC4CCC4)n3)ccc12 (stereo not given) | 685 nM (active) | –
Cn1cnc([N+](=O)[O-])c1Sc1ncnc2nc[nH]c12 | 5440 nM (active) | –
CC(C)[C@@H](CS(=O)(=O)C(C)C)N1C(=O)[C@@](C)(CC(=O)O)C[C@H](c2cccc(Cl)c2)[C@H]1c1ccc(Cl)cc1 | 2430 nM (active) | –
Cc1ccc(C(N)=O)cc1Nc1nccc(-c2cn(C(C)C)c3cnccc23)n1 | 1370 nM (active) | –
CN(C[C@@H]1COCCO1)S(=O)(=O)Nc1ccc2ccc3ncc(-c4cnn(C)c4)cc3c(=O)c2c1 | 17200 nM (active) | –
